# Bioassay records: PubChem, National Center for Advancing Translational Sciences (NCATS)
# Shown are actives, neighbours in structure and some others; about 8% of the full set was active somewhere.
# KB-V1 cytotox = qHTS assay for MDR1-selective chemotherapeutics: Primary screen using the drug-selected MDR subline cells KB-V1. KB-V1 MDR cells viability, CellTiter-Glo, 72 h. Potency, µM (top dose mostly 46.1 µM), actives largely listed as cytotoxic. hit rate 3.4% among 400,000. AID 1347076, 2019; further: on the % scale 0 is the no-effect control and ±100 the full control effect; nearly all actives have a fitted effect of over 60% in size
#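 KB-V1 cells (P-gp-expressing MDR subline of KB-3-1) in phenol-red-free DMEM with 10% FBS were exposed to library compounds over a concentration series for 72 h at 37 degrees C. Viability read by CellTiter-Glo luminescence; concentration-effect curves fitted after normalization.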
# HT1080NT lethal = qHTS for induction of synthetic lethality in tumor cells producing 2HG: qHTS for the HT-1080-NT fibrosarcoma cell line; AID 686970, 2013; Potency, µM (titrated, usually from 46.1 µM), inactives show at the top dose activity, negative = less viability, most hits filed as cytotoxic; HT-1080-NT fibrosarcoma viability, CellTiter-Glo ATP luminescence, 48 h; hit rate 1.6% among 360,000;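 further: NT is the 2HG producing partner of a matched IDH1 knockdown line; 0% = DMSO-treated cells and -100% = media-only wells without cells; nearly all actives have a fitted effect of over 55% in size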
#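 750 cells/well, RPMI + 5% FBS; 2 h settle, compound pin-transfer, 48 h at 37 degrees C. CellTiter-Glo 10 min RT, luminescence. Normalized to DMSO and media-only wells.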
# SW480 rereplic = A quantitative high throughput screen for small molecules that induce DNA re-replication in SW480 colon adenocarcinoma cells; SW480 DNA re-replication, Hoechst DNA content imaging, 48 h; AID 624297, 2012; Potency, µM (series often up to 46.1 µM), for inactives: at the highest dose re-replication activation, usual class: activators; hit rate 1.8% among 340,000; further: % of control where 0% means no effect; nearly all actives have a fitted effect of over 55% in size
#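 Image-based DNA-content assay: after two days of treatment, nuclei were labelled with the DNA dye Hoechst and imaged, and hits were compounds raising the count of nuclei showing high fluorescence intensity.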
# MCF10A rerep = A quantitative high throughput screen for small molecules that induce DNA re-replication in MCF 10a normal breast cells; MCF 10A DNA re-replication, Hoechst nuclear intensity, 48 h; Potency, µM (highest dose often 46.1 µM), for inactives: at the highest dose activity, positive = re-replication, most hits filed as activators; hit rate 2.9% among 350,000; further: % of control where 0% means no effect; nearly all actives have a fitted effect of over 50% in size
# HT1080 IDH1KD tx = qHTS for induction of synthetic lethality in tumor cells producing 2HG: qHTS for the HT-1080-IDH1KD cell line; HT-1080 IDH1 knockdown viability, ATP luminescence, 48 h; Potency, µM (doses to about 46.1 µM), for the others: top-dose activity, negative = toxicity, actives largely listed as cytotoxic; hit rate 2% among 360,000;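 further: 0% = DMSO wells and -100% = cell-free medium wells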
#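 IDH1KD HT-1080 cells, 750/well, RPMI + 5% FBS; compound pinned after 2 h settling; 48 h, 37 °C; CellTiter-Glo luminescence; % activity normalised to DMSO and no-cell wells; curves fitted, classed by r2 and efficacy.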
# KB-3-1 cytotox = qHTS assay for MDR1-selective chemotherapeutics: Primary screen using the parental adenocarcinoma cell KB-3-1. Potency, µM (top dose mostly 46.1 µM), usual class: cytotoxic. KB-3-1 viability, CellTiter-Glo ATP luminescence, 72 h. AID 1347075, 2019. hit rate 1.4% among 400,000; further: on the % scale 0 is the no-effect control and ±100 the full control effect; nearly all actives have a fitted effect of over 60% in size
#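 Using CellTiter-Glo luminescence, growth of non-resistant KB-3-1 adenocarcinoma cells is assessed 72 h after pin-tool compound addition at 37 °C. Normalized responses across the concentration series yield fitted curves.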
# * hit, by the source's call; i = inactive; ? = inconclusive; nt = no result given. The call rests on the fitted dose curve; in most records, active means well fitted curve in the direction sought with a large enough effect; inconclusive means small, poorly fitted or top-dose-only effect, or another doubt; inactive means no such curve, though single readings can be large; an effect the other way counts as inactive or inconclusive. Potency means the concentration at half of the fitted maximal effect.
SMILES,KB-V1 cytotox,HT1080NT lethal,SW480 rereplic,MCF10A rerep,HT1080 IDH1KD tx,KB-3-1 cytotox
NS(=O)(=O)c1ccc(N=Nc2nc3[nH]cnc(=S)c3[nH]2)cc1,1.2µM*,nt,nt,nt,nt,1.2µM*
O=C1C=CC(=O)N1c1ccc(OC(F)F)cc1,?,?,23µM*,?,16µM*,?
Cc1cc(C)c2c(N)c(C(=O)Nc3cccc(C)c3C)sc2n1,6.5µM*,-12%,12µM*,16µM*,?,?
CC(=O)c1cccc(-c2ccnc3c2CC(C(=O)NCc2ccco2)O3)c1 (stereo not given),0.92µM*,?,nt,nt,1.3µM*,1.2µM*
COc1cc(OC)c(/C=C/c2nccc3ccccc23)c(OC)c1,i,nt,nt,nt,nt,?
Cc1nnc(SCC(=O)N(CC(C)C)c2c(N)n(Cc3ccccc3)c(=O)[nH]c2=O)n1N,?,3%,1.3µM*,2%,4%,i
Cc1cc(C)n2nc(SCC(=O)N3CCCC3)nc2n1,i,3%,0%,-1%,-1%,i
COc1ccccc1/C=C/C1(C(=O)NC2CCCC2)CC(=O)N1c1ccc(F)cc1 (stereo not given),?,?,16µM*,?,8.2µM*,i
Cc1ccc2oc(-c3cccc(NC(=O)c4sc5c([N+](=O)[O-])cccc5c4Cl)c3)nc2c1,i,nt,nt,nt,nt,i
CCN(C(=O)CCC(=O)N(CC)c1ccccc1)c1ccccc1,i,13%,-9%,3%,23%,i
CCC(C)NC(=O)CSc1ccc(NC(C)=O)cc1 (stereo not given),i,6%,-4%,-1%,4%,i
COc1cccc(CN(C(=O)c2ccccc2Br)C2CCS(=O)(=O)C2)c1 (stereo not given),i,-1%,-34%,5%,-14%,i
COc1ccc2c(c1)NC(c1ccc(N(C)C)cc1)c1cccn1-2 (stereo not given),?,-11%,18µM*,?,-19%,i
CN(C)S(=O)(=O)c1cccc(C(=O)Nc2ccccc2Cl)c1,16µM*,9%,-8%,-1%,-15%,i
CC1CCc2c(sc(Nc3nc4c(F)cccc4s3)c2C(N)=O)C1 (stereo not given),i,?,?,7.3µM*,?,i
COC(=O)c1ccc(NC(=O)C(=O)N2CCN(C(=S)Nc3ccc(OC)cc3)CC2)cc1,21µM*,-6%,16%,-2%,-6%,i
N#Cc1ccccc1NC(=O)COC(=O)c1c[nH]c2ccccc12,i,-2%,-7%,1%,5%,i
CCOC(=O)C(=O)Nc1nc(-c2ccccc2)c(-c2ccccc2)o1,i,6%,0%,17%,2%,i
CC(=O)N=c1sccn1CC(O)c1ccccc1 (stereo not given),i,10%,8%,11%,12%,i
COc1cc2cnc(-c3ccccc3)c(-c3ccc(C#N)cc3)c2cc1OC,i,0%,0%,-6%,9%,13µM*
CSCCOC(=O)c1[nH]c2c(c1C)C(=O)CC(c1ccco1)C2 (stereo not given),?,?,1.3µM*,?,2.3µM*,1.2µM*
COC(=O)c1c(C)oc2ccc(N(C(=O)c3ccncc3)S(=O)(=O)c3ccc4ccccc4c3)cc12,?,?,-2%,3.3µM*,?,?
COc1ccccc1C(=O)Nc1ccc(S(=O)(=O)N2CCc3ccccc32)cc1,?,2%,?,7%,1%,i
CCCCNC(=O)c1ccc(C)c(NC(=O)C2=C(C)OCCS2)c1,i,-8%,-2%,8%,-13%,i
O=c1c2sc3ccccc3c2n(Cc2ccccc2F)c(=O)n1CCc1ccccc1,i,nt,nt,nt,nt,i
